# According to the supplement of paper PMC6555819:
# Assays:
# Test in all cases: PBM binding z-score (relative to random genomic background probes); higher = stronger binding; sequences stand for … in GC…GCGATTGACAGCGTAGAATGAAGG
# [1] = system: RARb homodimer (NR concentration 270 nM)
# Method in brief: (§1)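 Binding z-scores take random background probes as their reference. They come from custom Agilent 4×180K protein-binding microarrays incubated 1 h with ligand-free nuclear receptor dimers, with antibodies against each partner (one per run) detecting binding. Scanned fluorescence was regression-normalized.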
# [2] = system: RARg:RXRa (NR concentration 270 nM, RXRa partner concentration 90 nM)
# Method in brief: as §1
# [3] = system: RARg homodimer (NR concentration 270 nM)
# Method in brief: as §1
# [4] = system: RXRa DBDmut IVT, anti-RXR (DBD mutation: RXRa K156A/R161A, NR concentration 90 nM)
# Method in brief: as §1
# [5] = system: RXRa homodimer (NR concentration 180 nM)
# Method in brief: as §1
# [6] = system: THRa:RXRa (NR concentration 90 nM, RXRa partner concentration 90 nM)
# Method in brief: as §1
# [7] = system: THRa homodimer (NR concentration 90 nM)
# Method in brief: as §1
# [8] = system: VDR homodimer (NR concentration 270 nM)
# Method in brief: as §1
Sequence,PBM binding z-score [1],PBM binding z-score [2],PBM binding z-score [3],PBM binding z-score [4],PBM binding z-score [5],PBM binding z-score [6],PBM binding z-score [7],PBM binding z-score [8]
GCATACAGGTGAAACGCAGGTAACTCAGGGTGGC,0.299,1.03,0.276,-0.217,0.854,1.42,-0.151,-0.463
CCTAGCAGGCCTATCTGGGTCACTCAAGGCTTGA,1.68,0.716,0.616,-0.488,0.644,2.3,0.219,-0.239
CCTTACGGGTCACTGCCAGGTTATAGCATTTGGA,3.13,5.43,4.16,1.46,4.62,3.4,0.811,1.47
AGTCAAAGTTCATCTACGTAACGTAAGATATGCT,3.64,5.4,6,4.59,4.55,1.88,-0.445,4.34
CTCGAAAGATCGGTTGAGGTGAGTATACGGATAA,-0.106,-0.00103,-0.0275,-0.15,0.118,3.31,0.715,-0.316
TAGCCTAGGCCATTGGGCCAGTATAGTACGCATC,-0.0575,-0.137,0.339,-1.16,-0.506,-0.321,-0.972,-0.404
CGAACTAGGTCATTGACAGGACGGTGAATAGTAA,2.33,4.09,4.33,2.13,2.59,2.58,0.313,0.872
AGAATGAGGTTACGATCAGGGAAACAGAATACAT,1.15,2.31,1.83,0.839,2.77,2.99,0.967,0.356
CCTGCTGGGCCAAGGTCATTGATCAGTCAAAGCA,3.19,3.79,2.93,1.26,3.54,3.49,2.22,2.48
CCGAGAAGGTTATGGGGCATTCAGGCAACGGTGA,1.61,1.84,1.38,0.364,2.23,1.3,0.0713,0.22
TCTAGCAGCCCAGAGGGTCACTCAAGAGGTACGG,2.38,2.16,1.8,-0.186,2.23,1.63,-0.455,0.294
TAGCCTAGGTCATACGGGCCAGTATAGTGTCGGC,2.87,3.74,4.43,0.941,3.22,2.92,0.814,0.783
CCTCGGACGACAACAGGAGGTCAGAGCTGCCAGA,2.97,1.95,1.99,-0.432,1.84,1.92,0.602,0.934
TCGAGTAGGTTACCAATGGGGGATTCAGCTTTCT,0.472,1.09,0.478,0.789,0.767,0.805,0.162,-0.0448
CCTAGCAGGCCAGGGTCCCTCAAGCATTTCGCTT,-0.427,-0.683,-0.827,-1.15,-0.657,-0.281,-0.649,-0.542
CTCGAAATGTCGGTTGAGGTGAGTATACGGATAA,0.344,0.0589,0.341,0.0185,0.114,3.31,1.36,0.263
CCAAGTTGGTCAAGGTCACACACGCTATAGGTAC,4.47,5.04,5.36,2.86,5.31,4.06,4.34,4.56
TTATATAGGTAAAAGGTGAAAGTCGGTGTGGTAA,1.62,2.08,0.991,0.197,2.87,1.77,0.486,0.445
CCGACTGGGGCATAAGTTTACCATAAGCCAGCCC,0.519,0.0613,0.233,0.17,-0.0212,-0.345,-0.433,-0.134
CCAATTAGTTGACCATAAGGGCAACCGAAGCTCG,2.16,1.22,1.02,0.647,0.634,1.98,1.5,0.962
CCAGACAGGTGAAAGGTAACGCAGTCTGGTACGC,1.03,1.46,0.723,-0.16,2.42,1.08,-0.07,-0.146
TCATACAGGTGAAGGTAACTCAGGTACGCAGTCG,0.9,0.872,0.925,1.33,1.42,1.67,0.594,0.668
GCTAGCAGGCCATTTGGGTTACTCAATGACGGGC,-0.137,-0.0989,0.178,-0.102,0.0436,0.307,-0.64,-0.276
TCTTATAGGTAAAAGGTGAAAGTCGGTGTGGTAA,1.91,2.24,0.977,1.69,3.2,1.8,0.525,0.326
TCTAGTTGGACAAAGGTCACACACTCGAAATGCG,5.06,6.62,5.93,1.75,7.13,4.12,1.8,2.24
TCATATAGGTAATACAGGTGTAAGTCGGCATCTA,-0.213,0.547,0.355,1.67,1.03,0.384,0.316,0.283

Sequence,PBM binding z-score [1],PBM binding z-score [2],PBM binding z-score [3],PBM binding z-score [4],PBM binding z-score [5],PBM binding z-score [6],PBM binding z-score [7],PBM binding z-score [8]
CGAACTAGTTCAGAACAGGACAGTGAAGGATGAT,0.329,0.335,0.706,1.18,0.233,1.8,-0.53,0.226
CCGAGTAGGTTATGGGGCATGCAGGCAACGGTGA,1.15,0.72,0.548,-0.675,0.867,0.102,-0.321,-0.0729
CAAACTAGGTCACCGGAAGGTCAAACTCCGCATG,5.43,8.28,7.24,2.46,6.33,4.6,3.44,4.04
CGTCCAAGTTCAAGGTCAGTGAAAGAGACTCGAA,4.11,4.76,5.33,4.51,3.82,3.56,2.47,4.98
CCTTCCGGGTCACTGACAGGTTATAGCATTTGGA,3.23,5.65,4.44,1.53,4.67,3.67,2.25,1.3
TCTTGTAGATCAACGGTTAAGAAAGCCGAAGCCT,-0.249,-0.0923,-0.227,0.721,0.21,-0.24,-0.541,-0.227
CCTAGCAGGCCAGGGTCACTCTAGCATTTCGCTT,2.58,2.69,2.31,0.701,2.88,2.56,0.876,1.14
TCTGCTAGGTCAACGATGGTCAGCTAGTCTGCTA,3.54,3.9,4.61,0.638,2.5,3.16,0.617,-0.544
CCGAGTAGGTTATTGGGCATTCAGGCAACGGTGA,0.361,0.0352,0.187,0.421,0.183,0.0204,0.103,0.256
CCTATTAGTTGACCCTAAGGGCAACCGAAGCTCG,3.48,4.12,2.5,0.762,5.73,4.02,3.25,1.72
CCTACTGGGACAAAAAGGTCATTGATGCCGATAA,4.37,4.68,4.48,1.21,5.22,3.31,0.878,3.69
CCGAGTAGGTTATGTGGCATTCAGGCAACGGTGA,0.908,0.273,0.223,0.434,0.208,0.162,0.415,0.153
GCTCGGCGGACAAGGTCAGAGCTTTGTCCGTAGA,2.47,2.59,2.54,-0.314,2.11,2.25,0.553,0.0541
TCGAGTAGGTTAGGGGCATTCTGAATGGCGTCGA,0.656,0.0827,0.00279,0.628,0.386,0.627,-0.0336,0.572
ACTAGCAGGCCAATTTTGGGTCACTCAAACAAAG,2.11,1.59,1.25,-0.264,0.898,2.34,1.24,-0.032
GCAGACAGGTGAAACGCAGCTAACTCAGGGTGGC,-0.474,-0.209,-0.0146,-0.543,-0.0388,-0.192,-0.872,-1.11
TCGAGTAGGTCAGGGGCATTCAGAATGGCGTCGA,2.9,3.14,3.99,0.647,2.5,1.6,0.0377,0.669
ATCGAAAGGTCGACGAGGTGAGTATTCACCGTTT,3.13,4.29,4.32,1.13,4.63,3.65,0.672,0.806
ATCGAAAGGTCGAGGTGTGTATAGAGAAAGGGAA,2.82,4.23,4.18,0.84,4.06,2.05,0.277,0.444
CAAACTACGTCACAGAGGTCAAAGTCCGTGCGTA,4.71,5.46,4.64,1.87,6.27,3.7,1.47,4.03
ATCTCTAGGTAAGACTCGGTTCAGTGAAGAACGC,0.578,0.12,0.211,0.708,0.162,0.549,0.875,2.06
TGAATGAAGTTATAAGATCAGGGAACGTTGCAAA,-0.946,-0.0858,-0.101,-0.953,-0.319,-0.471,-0.931,-0.524
AGAATGAGGTTATAAGTAGATCAGGGAAGAAAGT,0.89,1.35,0.794,1.41,2.12,2.1,0.689,1.09
CCTAGCACGCCAGGGTCACTCAAGCATTTCGCTT,2.65,2.94,2.18,0.65,3.14,2.76,1.12,0.973
GCGACTGGGGCAAAGCAAGTTACCATAAGGTTGG,0.158,0.0953,0.244,-0.247,0.26,0.526,-0.346,-0.341
TCTTGTAGTTCAACAGGAGGTTAAGAAAGATCGA,2.2,4.32,2.05,2.02,2.16,2.17,-0.466,1.11
